Results reported in PubChem BioAssay AID720511 (Broad Institute, 2013).
Out of some 350,000 compounds screened, about 1,300 (0.37%) were called active. Many of the other results were omitted from the sample, so actives are more common in it than they were. Values without a mark were called inactive.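 Rule for the calls: active = mean added fluorescence quench of at least 8% versus neutral control, with both replicates also reaching 8%; inconclusive = only one of the mean or replicate conditions met; inactive = mean below 8% and not both replicates reaching 8%.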

assay: F508del CFTR correction, initial screen, CFBE line, single point (AID 720511); conditions: CFBE cells, YFP halide quenching, at 7.58 µM, stronger effect = higher value;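 note: cells transiently co-express mutant CFTR-F508del with the halide-sensitive YFP; corrector assay measuring rescue of mutant channel to the surface after 24 h compound exposure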

Structure (SMILES) | activity (quench increase)
C[C@]12CCC3C(CC[C@H]4C[C@@H](O)CC[C@]34C)C1C[C@@H](O)[C@H]2O (stereo not given in full) | 1.25%
C[C@]12CCC3C(CC[C@H]4[C@H](O)[C@H](O)CC[C@]34C)C1CC[C@@H]2O (stereo not given in full) | 0.916%
COC(=O)C1=C(c2ccc(OCc3ccccc3)cc2)C[C@@H]2CC[C@H]1N2C(=O)NCc1ccc(Cl)cc1 | 4.11%
C/C=C/c1ccc(C2[C@@H]3CN(Cc4cncnc4)C[C@H]2N3)cc1 (stereo not given in full) | 2.42% [% fluorescence drop versus neutral controls, stimulated with forskolin plus potentiator P3]
C[C@]12CCC3C(CC[C@H]4[C@H](O)[C@H](O)CC[C@]34C)C1CCC2=O (stereo not given in full) | 11.1% (active)
